Structures can show the parent of a compound that is named as a salt.
System: Vero E6 infected with SARS-CoV-2
Experiment: inhibition of SARS-CoV-2 cytopathic effect; higher = more antiviral protection, active = above 15
Details: 48 h

Measured: inhibition of SARS-CoV-2 cytopathic effect

COC(=O)CCC(=O)CN [methyl-aminolevulinate]
inactive: 1 nM 2.97% | 8.33 nM 2.46% | 100 nM 1.49% | 833.33 nM 3.55% | 10000 nM 5.12%

CNCCc1cnc[nH]1 [N-alpha-methylhistamine-dihydrochloride]
inactive: 1 nM 0.16% | 8.33 nM 2.71% | 100 nM 2.12% | 833.33 nM -0.59% | 10000 nM 1.37%

COC(=O)c1ccc2c(c1)nc(NC(=O)c1ccccc1)n2CCCc1ccccc1
inactive: 1 nM -0.52% | 8.33 nM -1.27% | 100 nM -1.28% | 833.33 nM -5.07% | 10000 nM -1.86%

O=c1c2ccccc2nc2n1CCc1c-2[nH]c2ccccc12 [rutaecarpine]
inactive: 1 nM -1.97% | 8.33 nM 0.36% | 100 nM -0.87% | 833.33 nM 0.6% | 10000 nM -0.59%

CN1CCN(c2c(F)cc3c(=O)c(C(=O)O)cn4c3c2SCC4)CC1 [rufloxacin]
inactive: 1 nM 0.11% | 8.33 nM -1.78% | 100 nM 0.94% | 833.33 nM 1.64% | 10000 nM -3.47%

O=C1OCCN1/N=C/c1ccc([N+](=O)[O-])o1 [furazolidone]
inactive: 1 nM 2.49% | 8.33 nM 3.22% | 100 nM 2.2% | 833.33 nM 1.08% | 10000 nM 0.23%

CC[N+](C)(CC)CCOC(=O)C1c2ccccc2Oc2ccccc21 [methantheline]
inactive: 1 nM 7.35% | 8.33 nM 3.87% | 100 nM 1.9% | 833.33 nM -0.21% | 10000 nM 3.41%
